# Reference: ChEMBL document CHEMBL5606458, “ASAP - ZIKV NS2B-NS3 protease fluorescence single point” (2024)
# In all, about 2,700 compounds went through this assay and about 160 (5.9%) showed an effect of 50% or more. Only a selection was taken, and strong results are over-represented in it overall.
# Molecular target: Nonstructural protein 3 (Zika virus) (UniProt A0A024AXB9)
# Sequence (A0A024AXB9 as listed by the source): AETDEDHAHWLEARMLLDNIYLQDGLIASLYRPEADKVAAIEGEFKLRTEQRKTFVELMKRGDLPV
smiles,measurement,setting,value
c1ccc(COC2CCN(Cc3c[nH]c4ccccc34)CC2)cc1,inhibition,"PRVABC59, Concentration 49.5 uM, Number of replicates 2.0, Standard deviation 2.313702836748105 %",23.5%
same,inhibition,"PRVABC59, Concentration 99.01 uM, Number of replicates 2.0, Standard deviation 1.2274106375778986 %",39.6%
same,inhibition,"PRVABC59, Concentration 198.0 uM, Number of replicates 2.0, Standard deviation 0.262548566589399 %",58.3%
FC(F)(F)c1ccccc1C1CCN(Cc2c[nH]c3ccccc23)CC1,inhibition,"PRVABC59, Concentration 49.5 uM, Number of replicates 2.0, Standard deviation 0.039004379485921774 %",33%
same,inhibition,"PRVABC59, Concentration 99.01 uM, Number of replicates 2.0, Standard deviation 0.833177783151486 %",38.2%
same,inhibition,"PRVABC59, Concentration 198.0 uM, Number of replicates 2.0, Standard deviation 1.0547312903060968 %",41.8%
c1ccc2c(CN3CCC(c4cscn4)CC3)c[nH]c2c1,inhibition,"PRVABC59, Concentration 49.5 uM, Number of replicates 2.0, Standard deviation 0.07712401232790286 %",65.8%
same,inhibition,"PRVABC59, Concentration 99.01 uM, Number of replicates 2.0, Standard deviation 0.031176529605690447 %",79.9%
same,inhibition,"PRVABC59, Concentration 198.0 uM, Number of replicates 2.0, Standard deviation 0.07383858119278165 %",89.2%
c1cc(C2CCN(Cc3c[nH]c4ccccc34)CC2)c2ccncc2c1,inhibition,"PRVABC59, Concentration 49.5 uM, Number of replicates 2.0, Standard deviation 0.9049501572428696 %",65.6%
same,inhibition,"PRVABC59, Concentration 99.01 uM, Number of replicates 2.0, Standard deviation 0.6350269036884285 %",80.3%
same,inhibition,"PRVABC59, Concentration 198.0 uM, Number of replicates 2.0, Standard deviation 0.1685064720944352 %",90%
C#CCn1ccnc(N2CC[C@H](CO)C2)c1=O,inhibition,"PRVABC59, Concentration 49.5 uM, Number of replicates 2.0, Standard deviation 1.0450300973032534 %",12.1%
same,inhibition,"PRVABC59, Concentration 99.01 uM, Number of replicates 2.0, Standard deviation 3.6329706761941627 %",19.8%
same,inhibition,"PRVABC59, Concentration 198.0 uM, Number of replicates 2.0, Standard deviation 1.3173095282768474 %",33.5%
CCCC[C@H](NC(=O)OC(C)(C)C)C(=O)N[C@H](C(=O)NCc1ccc(C(N)=O)cc1)c1ccc(OCc2ccccc2)cc1,inhibition,"PRVABC59, Concentration 49.5 uM, Number of replicates 2.0, Standard deviation 0.2512152790248196 %",-3.29%
same,inhibition,"PRVABC59, Concentration 99.01 uM, Number of replicates 2.0, Standard deviation 1.1330320426444238 %",4.53%
same,inhibition,"PRVABC59, Concentration 198.0 uM, Number of replicates 2.0, Standard deviation 0.18969183837952716 %",69.4%
CCCC[C@@H](NC(=O)OC(C)(C)C)C(=O)N[C@@H](C(=O)NCc1ccc(CN)cc1)c1ccc(OCc2ccccc2)cc1,inhibition,"PRVABC59, Concentration 49.5 uM, Number of replicates 2.0, Standard deviation 0.1534981479270999 %",98.5%
same,inhibition,"PRVABC59, Concentration 99.01 uM, Number of replicates 2.0, Standard deviation 0.024832248793042588 %",99.6%
same,inhibition,"PRVABC59, Concentration 198.0 uM, Number of replicates 2.0, Standard deviation 0.14898809796164614 %",99%
CCn1ccnc(N2CC[C@H](c3cccnc3)C2)c1=O,inhibition,"PRVABC59, Concentration 49.5 uM, Number of replicates 2.0, Standard deviation 0.6295639977718405 %",11.1%
same,inhibition,"PRVABC59, Concentration 99.01 uM, Number of replicates 2.0, Standard deviation 0.9611868657983497 %",17.2%
same,inhibition,"PRVABC59, Concentration 198.0 uM, Number of replicates 2.0, Standard deviation 2.077820749798943 %",29.9%
O[C@@H]1CNC[C@H]1c1c[nH]c2ccccc12,inhibition,"PRVABC59, Concentration 49.5 uM, Number of replicates 2.0, Standard deviation 0.0908773719339778 %",4.36%
same,inhibition,"PRVABC59, Concentration 99.01 uM, Number of replicates 2.0, Standard deviation 0.868383551474818 %",12%
same,inhibition,"PRVABC59, Concentration 198.0 uM, Number of replicates 2.0, Standard deviation 1.0703330421004655 %",25.3%
CCn1ccnc(N2CC[C@H](C#N)C2)c1=O,inhibition,"PRVABC59, Concentration 50.0 uM, Number of replicates 1.0",9.92%
same,inhibition,"PRVABC59, Concentration 100.0 uM, Number of replicates 2.0, Standard deviation 3.4431722905816002 %",15.4%
same,inhibition,"PRVABC59, Concentration 200.0 uM, Number of replicates 3.0, Standard deviation 5.353488841443075 %",26.6%
CCn1ccnc(N2CC[C@@H](CC#N)C2)c1=O,inhibition,"PRVABC59, Concentration 49.5 uM, Number of replicates 2.0, Standard deviation 4.2825905047110036 %",7.54%
same,inhibition,"PRVABC59, Concentration 99.01 uM, Number of replicates 2.0, Standard deviation 3.0053265516656906 %",14.9%
same,inhibition,"PRVABC59, Concentration 198.0 uM, Number of replicates 2.0, Standard deviation 1.5959318913639373 %",26%
CCn1ccnc(N(C)[C@@H](CO)Cc2c[nH]c3ccccc23)c1=O,inhibition,"PRVABC59, Concentration 49.5 uM, Number of replicates 2.0, Standard deviation 1.5047267855359387 %",5.63%
same,inhibition,"PRVABC59, Concentration 99.01 uM, Number of replicates 2.0, Standard deviation 0.8040526249565179 %",13%
same,inhibition,"PRVABC59, Concentration 198.0 uM, Number of replicates 2.0, Standard deviation 1.5605190977207197 %",25.3%
C[C@@H](CO)N1CC[C@H](c2c[nH]c3ccccc23)C1,inhibition,"PRVABC59, Concentration 49.5 uM, Number of replicates 2.0, Standard deviation 2.959092091051968 %",-1.43%
same,inhibition,"PRVABC59, Concentration 99.01 uM, Number of replicates 2.0, Standard deviation 1.9403190167556676 %",0.816%
same,inhibition,"PRVABC59, Concentration 198.0 uM, Number of replicates 2.0, Standard deviation 2.4285693519175138 %",5.47%
O[C@@H]1CN(Cc2c[nH]c3ccccc23)CC[C@@H]1c1ccccc1,inhibition,"PRVABC59, Concentration 49.5 uM, Number of replicates 2.0, Standard deviation 0.3811882362248968 %",52.4%
same,inhibition,"PRVABC59, Concentration 99.01 uM, Number of replicates 2.0, Standard deviation 0.3137721603955992 %",68%
same,inhibition,"PRVABC59, Concentration 198.0 uM, Number of replicates 2.0, Standard deviation 0.1218792449994391 %",78.3%
c1ccc2c(CN3CCC(c4c[nH]c5cccnc45)CC3)c[nH]c2c1,inhibition,"PRVABC59, Concentration 49.5 uM, Number of replicates 2.0, Standard deviation 1.80837898184189 %",63.8%
same,inhibition,"PRVABC59, Concentration 99.01 uM, Number of replicates 2.0, Standard deviation 1.3316731742493602 %",74.9%
same,inhibition,"PRVABC59, Concentration 198.0 uM, Number of replicates 2.0, Standard deviation 0.976733320927472 %",81.5%
N#C[C@H]1CCCN(Cc2c[nH]c3ccccc23)C1,inhibition,"PRVABC59, Concentration 49.5 uM, Number of replicates 2.0, Standard deviation 3.0443309311516127 %",3.62%
same,inhibition,"PRVABC59, Concentration 99.01 uM, Number of replicates 2.0, Standard deviation 5.606340240027709 %",5.66%
same,inhibition,"PRVABC59, Concentration 198.0 uM, Number of replicates 2.0, Standard deviation 2.4427254668079588 %",8.81%
c1ccc2c(CN3CCC(c4c[nH]c5ncccc45)CC3)c[nH]c2c1,inhibition,"PRVABC59, Concentration 49.5 uM, Number of replicates 2.0, Standard deviation 1.5803867849339672 %",58.2%
same,inhibition,"PRVABC59, Concentration 99.01 uM, Number of replicates 2.0, Standard deviation 1.538935865185685 %",72.5%
same,inhibition,"PRVABC59, Concentration 198.0 uM, Number of replicates 2.0, Standard deviation 1.43011742277759 %",82.3%
c1cnc2c(C3CCN(Cc4c[nH]c5ncccc45)CC3)c[nH]c2c1,inhibition,"PRVABC59, Concentration 49.5 uM, Number of replicates 2.0, Standard deviation 1.618110911749522 %",7.76%
same,inhibition,"PRVABC59, Concentration 99.01 uM, Number of replicates 2.0, Standard deviation 1.5506891039488269 %",16.5%
same,inhibition,"PRVABC59, Concentration 198.0 uM, Number of replicates 2.0, Standard deviation 1.1046722712184134 %",29.8%
C[C@@H](Cc1c[nH]c2ccccc12)N1CC[C@H](c2c[nH]c3ccccc23)C1,inhibition,"PRVABC59, Concentration 49.5 uM, Number of replicates 2.0, Standard deviation 2.440376707234144 %",29.4%
same,inhibition,"PRVABC59, Concentration 99.01 uM, Number of replicates 2.0, Standard deviation 1.7661943697547304 %",46%
same,inhibition,"PRVABC59, Concentration 198.0 uM, Number of replicates 2.0, Standard deviation 0.6921254310022592 %",60.4%
C[C@@H](Cc1c[nH]c2ccccc12)N1CC[C@H](n2ncc3ccccc32)C1,inhibition,"PRVABC59, Concentration 49.5 uM, Number of replicates 2.0, Standard deviation 0.39220306220212786 %",9.38%
same,inhibition,"PRVABC59, Concentration 99.01 uM, Number of replicates 2.0, Standard deviation 0.9766631885715499 %",10.3%
same,inhibition,"PRVABC59, Concentration 198.0 uM, Number of replicates 2.0, Standard deviation 1.7687599327172854 %",8.18%
